Reference: article PMC11006913

Tests used:
Assay in all cases: PBM; 200 nM protein, PBS
Conditions in all cases: dsDNA, one strand shown
HOXB9 [1] = molecular target: HOXB9 (Homo sapiens, UniProt P17482 171-250, T197M)
HOXB9 [2] = molecular target: HOXB9 (Homo sapiens, UniProt P17482 171-250)
HOXB9 [3] = molecular target: HOXB9 (Homo sapiens, UniProt P17482 171-250, R186Q)
HOXA2 [4] = molecular target: HOXA2 (Homo sapiens, UniProt O43364 129-215, R185T)
HOXA2 [5] = molecular target: HOXA2 (Homo sapiens, UniProt O43364 129-215, R185K)
Sequence of HOXA2 (Homo sapiens, UniProt O43364 129-215, R185K) (O43364 129-215 R185K): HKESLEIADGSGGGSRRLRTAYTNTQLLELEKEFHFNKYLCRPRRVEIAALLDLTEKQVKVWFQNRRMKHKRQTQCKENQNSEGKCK

HOXA2 [6] = molecular target: HOXA2 (Homo sapiens, UniProt O43364 129-215, Y150S)
Sequence of HOXA2 (Homo sapiens, UniProt O43364 129-215, Y150S) (O43364 129-215 Y150S): as the sequence (O43364 129-215 R185K) above, with Y22S, K57R counted along it

HOXA2 [7] = molecular target: HOXA2 (Homo sapiens, UniProt O43364 129-215)
Sequence of HOXA2 (Homo sapiens, UniProt O43364 129-215) (O43364 129-215): as the sequence (O43364 129-215 R185K) above, with K57R counted along it

Sequence of HOXB9 (Homo sapiens, UniProt P17482 171-250) (P17482 171-250): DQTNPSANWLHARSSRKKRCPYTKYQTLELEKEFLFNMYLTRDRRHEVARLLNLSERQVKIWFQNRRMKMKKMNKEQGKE
Sequence of HOXB9 (Homo sapiens, UniProt P17482 171-250, T197M) (P17482 171-250 T197M): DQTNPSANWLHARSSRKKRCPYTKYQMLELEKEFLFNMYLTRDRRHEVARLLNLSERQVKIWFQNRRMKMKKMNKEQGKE
Sequence of HOXB9 (Homo sapiens, UniProt P17482 171-250, R186Q) (P17482 171-250 R186Q): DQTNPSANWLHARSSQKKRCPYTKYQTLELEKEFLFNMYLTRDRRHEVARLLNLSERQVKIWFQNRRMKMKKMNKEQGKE
Sequence of HOXA2 (Homo sapiens, UniProt O43364 129-215, R185T) (O43364 129-215 R185T): as the sequence (O43364 129-215 R185K) above, with K57T counted along it

Row | Sequence | binding signal (HOXB9 [1]) | binding signal (HOXB9 [2]) | binding signal (HOXB9 [3]) | binding signal (HOXA2 [4]) | binding signal (HOXA2 [5]) | binding signal (HOXA2 [6]) | binding signal (HOXA2 [7])
1 | GGAACCCC | 8.42 upbm affinity estimate (log intensity, higher = more binding, comparable within an allelic series) | 8.48 upbm affinity estimate (log intensity, higher = more binding, comparable within an allelic series) | 8.46 upbm affinity estimate (log intensity, higher = more binding, comparable within an allelic series) |  |  |  | 
2 | AAGTTATC | 9.1 upbm affinity estimate (log intensity, higher = more binding, comparable within an allelic series) | 9.66 upbm affinity estimate (log intensity, higher = more binding, comparable within an allelic series) |  |  |  |  | 
3 | CCGCAGCC | 8.52 upbm affinity estimate (log intensity, higher = more binding, comparable within an allelic series) | 8.38 upbm affinity estimate (log intensity, higher = more binding, comparable within an allelic series) | 8.47 upbm affinity estimate (log intensity, higher = more binding, comparable within an allelic series) |  |  |  | 
4 | GCCGCAGA | 8.65 upbm affinity estimate (log intensity, higher = more binding, comparable within an allelic series) | 8.62 upbm affinity estimate (log intensity, higher = more binding, comparable within an allelic series) | 8.62 upbm affinity estimate (log intensity, higher = more binding, comparable within an allelic series) |  |  |  | 
5 | CGCCCAGA | 8.62 upbm affinity estimate (log intensity, higher = more binding, comparable within an allelic series) | 8.59 upbm affinity estimate (log intensity, higher = more binding, comparable within an allelic series) | 8.62 upbm affinity estimate (log intensity, higher = more binding, comparable within an allelic series) |  |  |  | 
6 | GCCGGGCC | 8.36 upbm affinity estimate (log intensity, higher = more binding, comparable within an allelic series) | 8.42 upbm affinity estimate (log intensity, higher = more binding, comparable within an allelic series) | 8.41 upbm affinity estimate (log intensity, higher = more binding, comparable within an allelic series) |  |  |  | 
7 | GCGCGGCA | 8.49 upbm affinity estimate (log intensity, higher = more binding, comparable within an allelic series) | 8.54 upbm affinity estimate (log intensity, higher = more binding, comparable within an allelic series) | 8.56 upbm affinity estimate (log intensity, higher = more binding, comparable within an allelic series) | 7.06 upbm affinity estimate (log intensity, higher = more binding, comparable within an allelic series) | 10.3 upbm affinity estimate (log intensity, higher = more binding, comparable within an allelic series) | 10.4 upbm affinity estimate (log intensity, higher = more binding, comparable within an allelic series) | 6.94 upbm affinity estimate (log intensity, higher = more binding, comparable within an allelic series)
8 | CGTGGCTC | 8.5 upbm affinity estimate (log intensity, higher = more binding, comparable within an allelic series) | 8.18 upbm affinity estimate (log intensity, higher = more binding, comparable within an allelic series) | 8.26 upbm affinity estimate (log intensity, higher = more binding, comparable within an allelic series) |  |  |  | 
9 | CCCGCAAG | 8.42 upbm affinity estimate (log intensity, higher = more binding, comparable within an allelic series) | 8.44 upbm affinity estimate (log intensity, higher = more binding, comparable within an allelic series) | 8.51 upbm affinity estimate (log intensity, higher = more binding, comparable within an allelic series) |  |  |  | 
10 | CGCTACCG | 8.45 upbm affinity estimate (log intensity, higher = more binding, comparable within an allelic series) | 8.54 upbm affinity estimate (log intensity, higher = more binding, comparable within an allelic series) | 8.56 upbm affinity estimate (log intensity, higher = more binding, comparable within an allelic series) |  |  |  | 
11 | AGCATCCG | 8.64 upbm affinity estimate (log intensity, higher = more binding, comparable within an allelic series) | 8.73 upbm affinity estimate (log intensity, higher = more binding, comparable within an allelic series) | 8.71 upbm affinity estimate (log intensity, higher = more binding, comparable within an allelic series) |  |  |  | 
12 | CCCCTCGA | 8.73 upbm affinity estimate (log intensity, higher = more binding, comparable within an allelic series) | 8.55 upbm affinity estimate (log intensity, higher = more binding, comparable within an allelic series) | 8.57 upbm affinity estimate (log intensity, higher = more binding, comparable within an allelic series) |  |  |  | 
13 | GAACCGGC | 8.52 upbm affinity estimate (log intensity, higher = more binding, comparable within an allelic series) | 8.43 upbm affinity estimate (log intensity, higher = more binding, comparable within an allelic series) | 8.48 upbm affinity estimate (log intensity, higher = more binding, comparable within an allelic series) | 7.08 upbm affinity estimate (log intensity, higher = more binding, comparable within an allelic series) | 10.2 upbm affinity estimate (log intensity, higher = more binding, comparable within an allelic series) | 10.4 upbm affinity estimate (log intensity, higher = more binding, comparable within an allelic series) | 7.09 upbm affinity estimate (log intensity, higher = more binding, comparable within an allelic series)
14 | CGTCCGAC | 8.56 upbm affinity estimate (log intensity, higher = more binding, comparable within an allelic series) | 8.39 upbm affinity estimate (log intensity, higher = more binding, comparable within an allelic series) | 8.45 upbm affinity estimate (log intensity, higher = more binding, comparable within an allelic series) |  |  |  | 
15 | CTCAGGCC | 8.41 upbm affinity estimate (log intensity, higher = more binding, comparable within an allelic series) | 8.36 upbm affinity estimate (log intensity, higher = more binding, comparable within an allelic series) | 8.4 upbm affinity estimate (log intensity, higher = more binding, comparable within an allelic series) | 7.06 upbm affinity estimate (log intensity, higher = more binding, comparable within an allelic series) | 10.3 upbm affinity estimate (log intensity, higher = more binding, comparable within an allelic series) | 10.4 upbm affinity estimate (log intensity, higher = more binding, comparable within an allelic series) | 7.06 upbm affinity estimate (log intensity, higher = more binding, comparable within an allelic series)
16 | CTGCCGGC | 8.63 upbm affinity estimate (log intensity, higher = more binding, comparable within an allelic series) | 8.65 upbm affinity estimate (log intensity, higher = more binding, comparable within an allelic series) | 8.68 upbm affinity estimate (log intensity, higher = more binding, comparable within an allelic series) |  |  |  | 
17 | CTCGACCA | 8.44 upbm affinity estimate (log intensity, higher = more binding, comparable within an allelic series) | 8.28 upbm affinity estimate (log intensity, higher = more binding, comparable within an allelic series) | 8.38 upbm affinity estimate (log intensity, higher = more binding, comparable within an allelic series) |  |  |  | 
18 | AGGGCGTG | 8.57 upbm affinity estimate (log intensity, higher = more binding, comparable within an allelic series) | 8.4 upbm affinity estimate (log intensity, higher = more binding, comparable within an allelic series) | 8.53 upbm affinity estimate (log intensity, higher = more binding, comparable within an allelic series) |  |  |  | 
19 | CTGGCGTC | 8.43 upbm affinity estimate (log intensity, higher = more binding, comparable within an allelic series) | 8.27 upbm affinity estimate (log intensity, higher = more binding, comparable within an allelic series) | 8.34 upbm affinity estimate (log intensity, higher = more binding, comparable within an allelic series) |  |  |  | 
20 | CCCGTCTC | 8.46 upbm affinity estimate (log intensity, higher = more binding, comparable within an allelic series) | 8.32 upbm affinity estimate (log intensity, higher = more binding, comparable within an allelic series) | 8.4 upbm affinity estimate (log intensity, higher = more binding, comparable within an allelic series) |  |  |  | 
21 | CCTGCTCG | 8.58 upbm affinity estimate (log intensity, higher = more binding, comparable within an allelic series) | 8.34 upbm affinity estimate (log intensity, higher = more binding, comparable within an allelic series) | 8.42 upbm affinity estimate (log intensity, higher = more binding, comparable within an allelic series) |  |  |  | 
22 | CTTGGCGC | 8.47 upbm affinity estimate (log intensity, higher = more binding, comparable within an allelic series) | 8.24 upbm affinity estimate (log intensity, higher = more binding, comparable within an allelic series) | 8.21 upbm affinity estimate (log intensity, higher = more binding, comparable within an allelic series) |  |  |  | 
